Measurements as given in PubChem BioAssay AID1159580 (chemical genetic matrix, 2015).
Hit rate of the full screen: of about 5,500 compounds, about 2,000 (36%) were called active. Roughly 18% stayed inconclusive and do not appear here. Rule as the data show it: active = normalized growth mostly below about 0.91 (no sharp cut-off); inconclusive = no clear call, values can overlap the other calls; inactive = mostly above about 0.92. The list shows a part of the results.

Assay: chemical genetic growth profiling, strain panel (AID 1159580);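 also: tested at 20 µM; growth read once vehicle control cultures reached saturation at 30 °C; 1 = growth at the plate median or of vehicle wells; lower values mean less growth of the strain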
Conditions: S. cerevisiae deletion strains, growth OD
[1] = locus YDL101C, strain DUN1, hits give low values
[2] = locus YHR030C, strain SLT2, hits give low values

Measured: normalized growth

Cc1nn(Cc2n[nH]c(=S)o2)c(C)c1Br
inactive: locus YAL013W, strain DEP1, hits give low values 0.998 | locus YBR229C, strain ROT2, hits give low values 0.993 | [1] 1 | locus YDR150W, strain NUM1, hits give low values 0.933 | locus YEL061C, strain CIN8, hits give low values 1.02 | locus YGR078C, strain PAC10, hits give low values 0.981 | [2] 1.02 | locus YHR087W, strain rtc3, hits give low values 0.983 | locus YJL187C, strain SWE1, hits give low values 0.968 | locus YJR043C, strain POL32, hits give low values 0.983 | locus YJR075W, strain HOC1, hits give low values 0.979 | locus YKL190W, strain CNB1, hits give low values 1.02 | locus YLR039C, strain RIC1, hits give low values 1.02 | locus YLR058C, strain SHM2 (second series), hits give low values 0.996 | locus YLR085C, strain ARP6, hits give low values 1.09 | locus YLR262C, strain YPT6, hits give low values 1.04 | locus YML094W, strain GIM5, hits give low values 1.02 | locus YMR219W, strain ESC1, hits give low values 0.996 | locus YMR263W, strain SAP30, hits give low values 0.93 | locus YNL128W, strain TEP1, hits give low values 1.01 | locus YNL153C, strain GIM3, hits give low values 1.01 | locus YNL298W, strain CLA4 (second series), hits give low values 1.05 | locus YNL322C, strain KRE1, hits give low values 0.999 | locus YNR030W, strain Alg12, hits give low values 1.01 | locus YPL055C, strain LGE1, hits give low values 0.955 | locus YPL241C, strain CIN2, hits give low values 1.02 | locus YPR135W, strain CTF4, hits give low values 1.04

Cc1nn(Cc2nnc(SCc3cccc(C(F)(F)F)c3)o2)c(C)c1Br
active: locus YLR113W, strain HOG1, hits give low values 0.854
inactive: locus YAR019C, strain CDC15, hits give low values 0.982 | locus YBL105C, strain PKC1, hits give low values 0.969 | locus YBR135W, strain CKS1, hits give low values 0.967 | locus YBR136W, strain MEC1, hits give low values 0.97 | locus YBR160W, strain CDC28, hits give low values 0.975 | locus YDL017W, strain CDC7, hits give low values 0.977 | locus YDL028C, strain MPS1, hits give low values 0.973 | [1] 0.972 | locus YDL108W, strain KIN28, hits give low values 0.969 | locus YDL132W, strain cdc53, hits give low values 0.969 | locus YDL214C, strain PRR2, hits give low values 0.932 | locus YDR052C, strain DBF4, hits give low values 0.983 | locus YDR054C, strain cdc34, hits give low values 0.975 | locus YDR226W, strain ADK1, hits give low values 0.977 | locus YDR477W, strain SNF1, hits give low values 0.968 | locus YER123W, strain YCK3, hits give low values 0.921 | locus YER133W, strain GLC7, hits give low values 0.967 | locus YFL009W, strain cdc4, hits give low values 0.973 | locus YFL029C, strain CAK1, hits give low values 0.979 | locus YFR003C, strain YPI1, hits give low values 0.971 | locus YFR019W, strain FAB1, hits give low values 0.952 | locus YFR028C, strain CDC14, hits give low values 0.963 | locus YGR040W, strain KSS1, hits give low values 0.957 | locus YGR052W, strain FMP48, hits give low values 0.965 | locus YGR092W, strain DBF2, hits give low values 0.987 | [2] 1.03 | locus YHR079C, strain IRE1, hits give low values 1 | locus YHR082C, strain KSP1, hits give low values 1 | locus YHR205W, strain SCH9, hits give low values 0.959 | locus YIL147C, strain SLN1, hits give low values 0.968 | locus YJL095W, strain BCK1, hits give low values 0.965 | locus YJL128C, strain PBS2, hits give low values 0.945 | locus YJL157C, strain FAR1, hits give low values 0.965 | locus YJR016C, strain ILV3, hits give low values 0.978 | locus YJR066W, strain TOR1 (second series), hits give low values 0.969 | locus YJR066W, strain TOR1, hits give low values 1.03 | locus YKL048C, strain ELM1, hits give low values 0.974 | locus YKL067W, strain YNK1, hits give low values 0.944 | locus YKL101W, strain HSL1, hits give low values 0.905 | locus YKL193C, strain SDS22, hits give low values 0.971 | locus YKL203C, strain TOR2, hits give low values 1.01 | locus YLR133W, strain CKI1, hits give low values 0.935 | locus YLR403W, strain SFP1, hits give low values 0.949 | locus YML070W, strain DAK1, hits give low values 0.916 | locus YMR001C, strain CDC5, hits give low values 0.973 | locus YMR205C, strain PFK2 (second series), hits give low values 0.946 | locus YMR277W, strain FCP1, hits give low values 0.974 | locus YNL006W, strain LST8, hits give low values 0.971 | locus YNL020C, strain ARK1, hits give low values 0.942 | locus YNL161W, strain CBK1, hits give low values 0.969 | locus YNL183C, strain NPR1, hits give low values 0.99 | locus YNL207W, strain RIO2, hits give low values 0.975 | locus YNL222W, strain SSU72, hits give low values 0.97 | locus YNL307C, strain MCK1 (second series), hits give low values 0.956 | locus YOL078W, strain AVO1, hits give low values 0.967 | locus YOL136C, strain PFK27, hits give low values 0.881 | locus YOR061W, strain CKA2, hits give low values 0.952 | locus YOR119C, strain RIO1, hits give low values 1.02 | locus YOR231W, strain MKK1, hits give low values 0.91 | locus YOR329C, strain SCD5, hits give low values 0.978 | locus YPL031C, strain PHO85, hits give low values 0.961 | locus YPL153C, strain RAD53, hits give low values 0.972 | locus YPL204W, strain HRR25, hits give low values 0.932 | locus YPL209C, strain IPL1, hits give low values 0.982 | locus YPL256C, strain CLN2, hits give low values 0.965 | locus YPR025C, strain CCL1, hits give low values 0.974 | locus YPR106W, strain ISR1, hits give low values 0.975 | locus YPR111W, strain DBF20, hits give low values 0.947 | strain NNK1, hits give low values 0.961 | strain TSCII, hits give low values 0.972
